About 17,000 (4.4%) of roughly 390,000 compounds were called active. Roughly 8% stayed inconclusive and do not appear here. Calls follow the shape of the dose curve; as a rule, active = well fitted inhibition curve with a large enough effect; inconclusive = small, poorly fitted or top-dose-only effect; inactive = no such curve, though single readings can be large or run the other way. The list comes from a sample in which actives are over-represented; it also holds similar structures and randomly drawn compounds.
target: Lysine-specific demethylase 4A (Homo sapiens) (UniProt O75164); assay: qHTS Assay for Inhibitors of JMJD2A-Tudor Domain; settings: AlphaScreen JMJD2A-Tudor / H3K4me3 peptide binding; series mostly up to 114 µM; also: nearly all actives have a fitted effect of over 50% in size
% is scaled to controls: 0 for no effect and ±100 for the full control effect; potency is read from the fitted curve at half-maximal effect.

Sequence of Lysine-specific demethylase 4A (Homo sapiens) (O75164 whole entry, looked up, the tested form may be a part): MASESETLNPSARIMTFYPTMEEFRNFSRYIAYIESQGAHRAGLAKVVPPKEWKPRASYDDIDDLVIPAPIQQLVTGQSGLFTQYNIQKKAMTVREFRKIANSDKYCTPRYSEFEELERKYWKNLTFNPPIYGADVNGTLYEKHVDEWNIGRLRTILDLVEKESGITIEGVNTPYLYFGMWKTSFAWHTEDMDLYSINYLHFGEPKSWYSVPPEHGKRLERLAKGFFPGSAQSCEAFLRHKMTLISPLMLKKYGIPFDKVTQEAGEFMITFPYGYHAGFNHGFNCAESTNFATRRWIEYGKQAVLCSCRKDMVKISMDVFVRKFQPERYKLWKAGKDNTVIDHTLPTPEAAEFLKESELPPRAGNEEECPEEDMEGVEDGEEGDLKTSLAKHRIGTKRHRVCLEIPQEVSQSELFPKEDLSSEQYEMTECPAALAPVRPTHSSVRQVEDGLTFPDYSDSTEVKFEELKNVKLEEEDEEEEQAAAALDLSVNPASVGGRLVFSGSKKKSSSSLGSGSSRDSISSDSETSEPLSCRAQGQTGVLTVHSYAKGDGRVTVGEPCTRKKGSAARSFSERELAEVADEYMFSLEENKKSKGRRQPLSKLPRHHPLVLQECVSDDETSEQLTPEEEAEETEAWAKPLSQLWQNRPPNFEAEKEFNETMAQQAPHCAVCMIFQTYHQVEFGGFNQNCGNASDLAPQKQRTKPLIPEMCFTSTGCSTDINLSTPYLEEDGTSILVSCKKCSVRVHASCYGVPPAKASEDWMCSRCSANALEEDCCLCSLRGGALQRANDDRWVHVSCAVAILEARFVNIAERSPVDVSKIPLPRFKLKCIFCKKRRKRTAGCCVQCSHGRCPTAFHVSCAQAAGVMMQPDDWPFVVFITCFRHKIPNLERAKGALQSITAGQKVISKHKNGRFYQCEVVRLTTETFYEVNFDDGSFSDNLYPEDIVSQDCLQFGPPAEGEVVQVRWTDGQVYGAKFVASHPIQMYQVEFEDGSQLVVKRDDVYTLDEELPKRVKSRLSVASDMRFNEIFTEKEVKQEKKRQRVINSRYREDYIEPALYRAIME

Potency, inactive:
COc1ccc(OC)c(-c2csc(NC(=O)C3=NNC(=O)CC3)n2)c1
Cc1ccc(C)c(NC(=O)Cn2ccn(-c3ccc(F)cc3)c(=O)c2=O)c1
COc1cc(-c2cc3n(C)c(C)c(CCC(=O)Nc4ccc(F)cc4)c(=O)n3n2)cc(OC)c1OC
CC(C)S(=O)(=O)c1oc(-c2ccc(F)cc2)nc1S(=O)(=O)c1ccc(F)cc1
CC(=O)c1c(C)n(S(=O)(=O)c2ccc(Cl)cc2)c2ccc(NS(=O)(=O)c3ccc(Cl)cc3)cc12
COc1cccc(C(=O)NCc2ccc3c(c2)CCN3C(=O)c2ccncc2)c1
C=CCc1ccccc1OCC(O)CN1CCN(CCO)CC1 (stereo unspecified)
COc1ccc(CC(=O)N2CC(=O)Nc3ccc(Br)cc3C2c2ccc(F)cc2)cc1OC (stereo unspecified)
CC1CCCC(NC(=O)CSc2nccn2C)C1C (stereo unspecified)
COc1ccc(-c2cn3nc(N4CCCC(C(=O)NCCCOC(C)C)C4)sc3n2)cc1 (stereo unspecified)
CCOC(=O)c1ccc(NC2Nc3cc(C)nn3S2)cc1 (stereo unspecified)
CCN(CC)CCNc1ncnc2c1cnn2-c1cc(Cl)ccc1C
COc1ccc(CCNC(=O)c2cnc3sc(N4CCCCCC4)nn3c2=O)cc1OC
CCc1ccc(C(=O)CC2(O)C(=O)N(CCc3ccccc3)c3ccc(Br)cc32)cc1 (stereo unspecified)
COc1ccc(NS(=O)(=O)c2ccc(Oc3c(C#N)cccc3C#N)cc2)cc1
O=C(Cn1cc(SCc2ccccc2)c2ccccc21)N1CCCCC1
COc1ccccc1Cn1c(CO)nc2ccccc21
O=C(Cn1ncc(N2CCCC2)c(Br)c1=O)c1ccc(Cl)cc1
COc1cc(Br)c(-c2sc(Nc3ccccc3)n[n+]2-c2ccccc2)cc1OC
COc1ccccc1NC(=O)CSc1oc(-c2ccco2)nc1S(=O)(=O)c1ccc(Br)cc1
CCOC(=O)Cn1c(=O)n(C2CCCCC2)c2nc(-c3cccc(OC)c3)nc(C(N)=O)c21
Cc1ccc2c(c1)C(c1ccccc1)N(C(=O)c1ccc(F)cc1)CC(=O)N2 (stereo unspecified)
CC1CN(C(=O)N2CCC(C(=O)NCc3cccs3)CC2)c2ccccc2O1 (stereo unspecified)
Cc1ccccc1C(=O)Nc1sc2c(c1C(=O)N1CCC(C)CC1)CCCC2
COc1ccccc1-c1noc(-c2ccc(NCc3ccccc3)c([N+](=O)[O-])c2)n1
C#CCOCCOCCOCCNc1nc(N2CCOCC2)nc(N2CCN(C(=O)[C@H](Cc3ccc(O)cc3)n3cc(CCO)nn3)CC2)n1
O=C(NCCc1ccccc1)c1cnc2sc(N3CCCC3)nn2c1=O
O=[N+]([O-])c1ccc(N(CCO)Cc2ccccc2)c([N+](=O)[O-])c1
Cn1ccc2cc(S(=O)(=O)N3CCCC(C(=O)NCc4ccccc4F)C3)ccc21 (stereo unspecified)
CCOC(=O)c1c(NC(=O)CSc2cn(CCNC(=O)c3cccc(C(F)(F)F)c3)c3ccccc23)sc2c1CCC2
COc1ccc(C2C(C#N)=C(N)Oc3cc(N)ccc32)cc1OC (stereo unspecified)
COc1ccccc1C(=O)OCc1cc(=O)n2nc(-c3cccs3)sc2n1
CCS(=O)(=O)N1CCc2cc(C(=O)NCc3ccc(C)cc3)ccc21
CC(=O)c1cccc(NC(=O)C2COc3ccccc3O2)c1 (stereo unspecified)
CCOC(=O)c1c(S(=O)(=O)N2CCC(C(=O)NCc3ccccc3OC)CC2)c(C)n(C)c1C
COC(=O)c1ccc(/C=N/NC(=O)C(=O)N2CCCCCC2)cc1
Cc1c(-c2nc(-c3ccc4c(c3)OCO4)no2)nnn1-c1ccc(Br)cc1F
COc1ccc(Cl)cc1NC(=O)CN(C)C(=O)c1ccc2n[nH]nc2c1
CCc1ccccc1N1C(=O)CN(S(=O)(=O)CC)CC1(C)C(=O)NC1CCCCC1 (stereo unspecified)
CCOc1cccc(NC(=O)c2ccc(F)c(S(=O)(=O)N(CC)c3cccc(C)c3)c2)c1
Cc1ccc(NC(=O)c2ccc(CN3CC(=O)N4CCCCC4C3=O)cc2)c(Cl)c1 (stereo unspecified)
Cc1c(NS(=O)(=O)c2ccc(NC3CCCC3)c([N+](=O)[O-])c2)c(=O)n(-c2ccccc2)n1C
COc1ccccc1CNC(=O)C(=O)NCC(c1ccco1)S(=O)(=O)c1ccc(F)cc1 (stereo unspecified)
CCOC(=O)C1CCCN(C(=O)c2ccc(-n3ccc4ccccc43)s2)C1 (stereo unspecified)
O=C(NCCCO)C(=O)Nc1c2c(nn1-c1ccccc1)CSC2
Cc1cccc(NS(=O)(=O)c2ccc(C)c(C(=O)NCC(c3ccccc3)N(C)C)c2)c1 (stereo unspecified)
COc1cc(/C=N/O)cc(Br)c1OCc1cccc(Cl)c1
Cc1ccc(C)n1-c1nnc(N2CCC(C(=O)NCc3ccc(F)cc3)CC2)s1

Potency, active:
C=Cc1ccc(C(=O)N2CCCC(CCC(=O)N3CCN(c4ccccn4)CC3)C2)cc1 (stereo unspecified) 56.2 µM
O=[N+]([O-])c1ccccc1Nc1ccc(O)cc1 63.1 µM
COc1cnc(-c2ccccn2)nc1Oc1ccc(C(C)(C)C)cc1 31.6 µM
CCn1c(C(C)NC(=O)c2ccc(C)cc2)n[nH]c1=S (stereo unspecified) 6.31 µM
O=[N+]([O-])c1ccc(N/N=C2/CCCCC2c2ccccn2)c([N+](=O)[O-])c1 (stereo unspecified) 31.6 µM
Oc1ccccc1CN1CCN(C(c2ccccc2)c2ccccc2)CC1 56.2 µM
CCCCN1C(=O)/C(=C2/C=CC=CN2C)SC1=S 44.7 µM
O=C1c2cccc3cccc(c23)C(=O)N1CCCCCc1n[nH]c(=S)o1 89.1 µM
CCOC(=O)C1=C(CN2CCc3ccccc32)NC(=O)NC1c1cccc([N+](=O)[O-])c1 (stereo unspecified) 44.7 µM
COc1c(O)ccc2c1CN1CCc3cc4c(cc3C1C2)OCO4 (stereo unspecified) 44.7 µM
Cc1cccc(-n2c(N)c(C(=O)N3CCN(C)CC3)sc2=S)c1 79.4 µM
COc1ccccc1Nc1nc(N)nc(CN(C)C2CCCCC2)n1 15.8 µM

Activity change, negative = inhibition, inactive:
CC1CC(C)CN(c2oc(-c3ccc(OCc4ccc(Cl)cc4)cc3)nc2C#N)C1 (stereo unspecified) -19.2% [at 57.1 µM]

From PubChem BioAssay AID504339 (National Center for Advancing Translational Sciences (NCATS), 2011)
